# Bioassay records from PubChem BioAssay.
# The list is not random: actives were taken first. Their share in the collection is about 2.3%.
# MCL1-BIM inh: inhibitors of human MCL1 binding to BIM-BH3 peptide | Q07820 | GST-MCL1 / FITC-Bim-BH3 fluorescence polarization | inhibition, % at 10.9 µM | hit rate 0.68% among 320,000 | AID 2057;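 active = inhibition above the mean inhibition of all tested compounds plus 3 SD, set per campaign, cut at about 40% in these data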;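 also: higher means more loss of mP so more displacement of Bim peptide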
# Target sequence (Q07820 whole entry, looked up): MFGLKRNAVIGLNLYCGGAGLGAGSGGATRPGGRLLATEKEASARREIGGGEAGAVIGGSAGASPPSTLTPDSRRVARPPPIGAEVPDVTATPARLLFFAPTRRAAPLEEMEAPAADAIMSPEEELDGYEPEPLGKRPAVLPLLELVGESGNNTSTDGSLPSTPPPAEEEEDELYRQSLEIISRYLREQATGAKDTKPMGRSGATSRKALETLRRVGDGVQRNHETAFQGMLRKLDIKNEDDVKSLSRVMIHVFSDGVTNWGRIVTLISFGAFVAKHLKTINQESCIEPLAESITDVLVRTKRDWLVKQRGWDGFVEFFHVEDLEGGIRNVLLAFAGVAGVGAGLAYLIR
# Mcl1-Noxa inh: Mcl-1/Noxa interaction inhibition | Q07820 | TR-FRET Mcl-1/Noxa peptide binding, 2 h | inhibition, % at 21.7 µM | hit rate 1.5% among 220,000;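 active = compounds that cut the protein-peptide binding signal by more than 50% relative to plate controls in a single-dose test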;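 also: His-tagged Mcl-1 with rhodamine Noxa BH3 peptide and terbium anti-His antibody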
# Bcl-xL primary: Bcl-xL (human) inhibition | Q07817 | GST-Bcl-xL / FITC-Bim BH3 peptide fluorescence polarization | inhibition, % at 10.9 µM | hit rate 0.7% among 320,000 | AID 2129;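 active = inhibition above the mean of all tested compounds plus 3 SD, cutoff set per campaign, cut at about 30% in these data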;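 also: inhibitors lower millipolarization by displacing the labeled peptide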
# Target sequence (Q07817 whole entry, looked up): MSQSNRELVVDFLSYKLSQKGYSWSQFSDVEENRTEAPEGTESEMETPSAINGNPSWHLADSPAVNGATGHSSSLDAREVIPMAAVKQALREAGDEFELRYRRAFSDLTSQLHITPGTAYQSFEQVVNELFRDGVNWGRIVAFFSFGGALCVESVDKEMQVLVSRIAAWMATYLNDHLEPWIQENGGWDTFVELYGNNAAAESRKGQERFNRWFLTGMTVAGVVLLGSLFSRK
# Mcl1-Bid inh: Mcl-1/Bid interaction inhibition; inhibition, % at 21.7 µM; AID 1021; TR-FRET Mcl-1/Bid-Dy647 peptide binding, 1536-well; Q07820; hit rate 0.97% among 220,000;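 active = compounds that cut the binding signal by more than half at the single screening dose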;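 also: His-tagged Mcl-1 with europium anti-His antibody binding Bid BH3 peptide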
# GLD-1 RNA inh: GLD-1-TGE RNA interaction inhibition (C. elegans). Q17339. purified GLD-1 + fluorescein TGE RNA, fluorescence polarization. inhibition, % at 5.96 µM. hit rate 0.44% among 320,000;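 active = percent inhibition above a per-plate cutoff, the plate mean of test compounds plus 3 SD, cut at about 30% in these data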
# Mcl-1 Bim block: disrupts Bim peptide binding to human Mcl-1; AID 1009; hit rate 0.1% among 190,000; inhibition, % at 10 µM; Bead-based flow cytometry, Bim peptide-Mcl-1 binding; Q07820; in the data active = inhibition above about 40%
# Hits are given with their value; . = inactive; / = no result given.
SMILES,MCL1-BIM inh,Mcl1-Noxa inh,Bcl-xL primary,Mcl1-Bid inh,GLD-1 RNA inh,Mcl-1 Bim block
O=C(c1ccccc1)N1CCN(C(=O)c2ccc([N+](=O)[O-])cc2)CC1,.,54,.,.,.,.
CN(C(=O)CCNC(=O)N1CC(=O)Nc2ccccc21)C1CCCCC1,.,/,.,/,.,/
COc1ccc(N(CC(=O)NC2CCCC2)C(=O)c2ccc(C)s2)cc1OC,.,/,.,/,.,/
COc1ccc2nc(SCC(C)=O)c(C#N)cc2c1,.,.,32,.,.,.
O=C(COC(=O)Cn1cnc2ccccc21)Nc1cc(S(=O)(=O)N2CCOCC2)ccc1Cl,.,.,.,.,.,/
CC(C)C1OC(c2cccc(NC(=O)c3cccs3)c2)OCC1(C)C (centres undefined),.,.,.,.,.,.
Cc1cc(Nc2ccc(O)cc2)ccc1N,40.5,/,35.6,/,.,/
O=C1C=C(O)C(n2cncn2)C(c2ccc3c(c2)OCO3)C1 (centres undefined),.,.,.,.,.,.
O=C(COC(=O)CC(NC(=O)c1ccccc1Cl)c1ccccc1)Nc1cccc(F)c1 (centres undefined),.,.,.,72,.,.
O=C(N/N=C/c1c(O)n(Cc2ccccc2)c(=O)c2ccccc12)c1cccnc1,.,.,.,.,.,.
COCCn1c(=NC(=O)c2cccs2)sc2cc(NC(C)=O)ccc21,.,.,.,.,.,.
CC[C@H](C)NC(=O)c1ccc(Cn2c(=S)[nH]c3c([nH]c4ccc(OC)cc43)c2=O)cc1,.,76,.,.,.,.
O=C(COC(=O)c1ccc([N+](=O)[O-])s1)Nc1ccc(Cl)cn1,.,.,.,.,.,.
O=C(N/N=C/c1ccc(O)c(O)c1)c1ccc(CSc2cccc3cccnc23)cc1,.,76,.,.,.,.
COC(=O)c1cccn(CC(=O)c2ccc(Cl)cc2)c1=O,.,.,.,.,.,.
Cc1cccc(C(=O)Nc2ccnc(-c3cccnc3)n2)c1,.,.,.,91,.,.
CCOC(=O)CC(=O)Nc1ccn[nH]1,.,55,.,.,.,/
Cc1ccccc1NC(=S)N/N=C/c1ccc(O)cc1O,.,60.2,.,.,.,/
Cc1nc2ccc(NC(=O)c3cc([N+](=O)[O-])cc([N+](=O)[O-])c3Cl)cc2s1,.,96,.,.,.,.
O=C(c1ccc(O)cc1)c1ccc(O)cc1O,.,.,.,.,.,/
CC1COC(Cn2c3ccccc3c3ccccc32)O1 (centres undefined),.,.,.,61,.,/
CCN(CC)S(=O)(=O)c1cccc(C(=O)N/N=C2\CC(=O)CC(C)(C)C2)c1,.,.,.,.,52.8,.
Cc1ccc2[nH]c(=O)c(CN(Cc3cccnc3)Cc3nnnn3CC3CCCO3)cc2c1 (centres undefined),.,.,.,.,.,/
CC(=O)c1cccc(NC(=O)C2CCN(C(=O)c3ccc([N+](=O)[O-])cc3)CC2)c1,.,.,.,73,.,.
CSc1nc(-c2ccc(C)cc2)[nH]c1S(=O)(=O)c1ccccc1,.,.,.,.,.,.
SMILES,MCL1-BIM inh,Mcl1-Noxa inh,Bcl-xL primary,Mcl1-Bid inh,GLD-1 RNA inh,Mcl-1 Bim block
CCCSc1cc(NCCOC(C)=O)c([N+](=O)[O-])c2nonc12,.,.,.,.,.,.
COc1ccc(NC(=O)c2sc3nc(C)cc(C)c3c2N)cc1,.,/,.,/,.,/
NC(=O)N1CCN(C(=O)c2ccco2)CC1,.,.,.,70,.,.
COc1cccc(CN(C(=O)/C=C/c2ccc(Cl)cc2)C2CCS(=O)(=O)C2)c1 (centres undefined),.,.,.,84,.,.
O=c1[nH]c(O)c(/C=C2\C=Nc3ccccc32)[nH]1,/,.,/,.,/,/
O=[N+]([O-])c1cc(CN2CCN(c3cccc(C(F)(F)F)c3)CC2)c2cccnc2c1O,.,.,.,.,.,.
Cc1ccc(-c2csc(NC(=O)c3ccno3)n2)cc1,.,56,.,.,.,.
COc1ccc(/C=N/NC(=O)c2ccoc2C)cc1CN1CCN(c2ccc(F)cc2)CC1,.,/,.,/,.,/
O=C(OCc1cccc(F)c1)c1ccc2c(=O)n3c(nc2c1)CCC3,.,.,.,61.3,.,/
O=C(NC(=S)Nc1ccc2c(c1)C(=O)c1ccccc1C2=O)c1ccc(F)cc1,.,51.1,.,.,.,.
N#Cc1ccccc1S(=O)(=O)N1CCN(C(=O)CN2CCCC2c2cccs2)CC1 (centres undefined),.,/,.,/,.,/
CN(C)CCCNc1cc(O)c2ncccc2c1,/,/,/,/,33.4,/
CN(C)c1ccc(NC(=O)Cn2ncn3c(cc4ccccc43)c2=O)cc1,.,76,.,.,.,.
CN(C)c1ccc(C(CNC(=O)c2ccc(C#N)cc2)c2c[nH]c3ccccc23)cc1 (centres undefined),.,79.1,.,.,.,.
Cc1cc2nc(-c3ccc(SCc4ccc(C(=O)O)cc4)nc3)[nH]c2cc1C,.,75.8,.,.,.,.
O=C(CS(=O)(=O)c1ccccc1)Nc1cccnc1,.,.,.,.,.,.
Cc1ccn2c(=O)c(NC(=O)c3ccc(Br)o3)c(C)nc2c1,.,/,.,/,.,/
O=C(COC(=O)c1ccc[nH]c1=O)NC1CCCCC1,.,.,.,.,.,/
Cc1[nH]c(C)c(S(=O)(=O)Nc2ccccc2)c1C(=O)N1CCCC1,.,/,.,/,.,/
Cc1cc(C)c(C#N)c(Nc2cccc(C)c2C)n1,.,/,.,/,.,/
N#Cc1ccc(-c2cccnc2)nc1SCC(=O)Nc1sc2c(c1C#N)CCC2,.,60.3,.,.,.,.
O=C(COC(=O)Cn1cnc2ccccc21)Nc1cc2c(cc1Cl)C(=O)c1ccccc1C2=O,.,54,.,.,.,.
O=C(NCCCN1CCN(c2ccccc2F)CC1)Nc1ccc(F)cc1,.,.,.,.,.,.
Cc1ccc(-c2cc(-c3ccccc3)c(C#N)c(N)n2)o1,.,65,.,.,.,.
Cc1cccc(NC(=O)C2CCCN(c3nc(C)cc(C)n3)C2)c1 (centres undefined),.,.,.,.,.,.
COc1cccc2[nH]c3c(N4CCc5ccccc5C4)ncnc3c12,.,62,.,.,.,/
Cc1ccc(-c2nc(N/N=C/c3cccc([N+](=O)[O-])c3)c3ccccc3n2)cc1,.,54.2,.,60.3,.,.
Cc1ccc(N(C(=O)C(F)(F)F)C(C(=O)NC2CCCCC2)c2cccs2)cc1C (centres undefined),.,.,.,66,.,.
O=C(NCCN1CCOCC1)c1cc(Cl)ccc1[N+](=O)[O-],.,.,.,.,.,73
Cc1ccc(C)c(N2N=C(C(=O)N(CC(C)C)c3c(N)n(Cc4ccccc4)c(=O)[nH]c3=O)CCC2=O)c1,.,/,.,/,61,/
